uPA surface inh: cell surface uPA generation inhibition; AID 540303; cell surface uPA generation assay, qHTS; 330,000 compounds, 0.31% hits; Potency, µM (top dose mostly 38.3 µM), usual class: inhibitors; active = well fitted inhibition curve with a large enough effect; inconclusive = small, poorly fitted or top-dose-only effect; inactive = no such curve, though single readings can be large or run the other way; tested in mouse RAW 264.7 cells; also: nearly all actives have a fitted effect of over 55% in size
Sfp inh: blocks B. subtilis Sfp PPTase activity | 310,000 compounds, 3.5% hits | Potency, µM, most hits filed as inhibitors | Q9F4F7 | Biochemical Sfp PPTase activity, qHTS;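 also: the enzyme is Sfp with the accession as filed and its product quenches rhodamine fluorescence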
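Compounds were incubated with enzyme (final 15 nM) for 15 min at room temperature before substrate addition started the reaction. Fluorescence at 525 nm excitation, 598 nm emission was recorded immediately and after 30 minutes.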
ClpP mod: qHTS Assay for Activators of ClpP. Potency, µM (top dose mostly 57.5 µM). AID 651965, 2013. purified B. subtilis ClpP, FRET peptide cleavage, 20 min. 340,000 compounds, 1.9% hits; active = well fitted falling curve with a large enough effect; inconclusive = small, poorly fitted or top-dose-only effect; inactive = no such curve, though single readings can be large or run the other way; also: the source files actives as falling curves though it sought activators and does not explain the sign; nearly all actives have a fitted effect of over 65% in size
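ClpP 10 microg/mL final, pH 8 Tris/KCl buffer with BSA, glycerol, Tween-20; compound pinned in; FRET-FV substrate; RT 20 min; Ex320/Em430; ΔFRET vs ADEP 5.8 microM, DMSO, no enzyme.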
TCR act: activators of T cell receptors. AID 504894. 330,000 tested, under 10 active. Potency, µM (highest dose often 9.22 µM), usual class: activators. primary human leukocytes, anti-CD3, IL-2 HTRF, 48 h
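Using a-CD3 beads without co-stimulation, primary human leukocytes were exposed to compounds for 48 hr. An HTRF IL-2 kit measured the cytokine, with europium-to-d2 energy transfer producing emission at 665nm upon 320nm excitation.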
Sfp PPTase conf: Sfp phosphopantetheinyl transferase inhibition, confirmation | shares compounds with Sfp inh | Sfp PPTase enzymatic assay, qHTS titration | Potency, µM (top dose mostly 114 µM), usual class: inhibitors | 380 compounds, 79% hits
Sfp gel assay: Inhibits B. subtilis Sfp phosphopantetheinylation | shares compounds with Sfp inh | purified Sfp, gel-based phosphopantetheinylation read-out | Potency, µM, most hits filed as inhibitors | 210 compounds, 20% hits | AID 2707;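 active = potency below 100 µM; inconclusive = dose-dependent response but potency above 100 µM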;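 also: potency is an IC50 for inhibitors of Sfp transfer activity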
Numbers stand for hits; n = inactive; u = inconclusive; x = not tested or not shown; ! = a repeat was not active. Shown are actives, neighbours in structure and some others; about 4.2% of the full set was active somewhere. Unless noted, calls follow the shape of the dose curve; as a rule, active = well fitted curve in the direction sought with a large enough effect; inconclusive = small, poorly fitted or top-dose-only effect, or another doubt; inactive = no such curve, though single readings can be large; an effect the other way counts as inactive or inconclusive.

SMILES	uPA surface inh	Sfp inh	ClpP mod	TCR act	Sfp PPTase conf	Sfp gel assay
O=C(CSc1ncn[nH]1)c1ccco1	n	u	n	n	x	x
Cc1ccc(-c2csc(=S)n2CC(=O)OCC(=O)NC(C)C(C)C)cc1 (stereo not drawn)	n	n	n	x	x	x
CCN1CCN(C(=S)c2ccc(OC)cc2)CC1	n	11.2µM	x	n	14.8µM	n
O=C(NN1C(=O)NC2(CCCCC2)C1=O)c1cc2cc(Cl)ccc2o1	n	x	n	n	x	x
CCc1nn(CCCC(=O)NCc2ccc(OC)c(OC)c2)c(=O)c2cc3occc3n12	x	x	n	x	x	x
N/C(=N\N=C\c1ccc([N+](=O)[O-])cc1)c1nonc1N	n	n	x	n	x	x
CN1CCN(C(=S)C(=O)Nc2ccc(Br)cc2)CC1	n	1.3µM	x	n	6.6µM	x
CCOC(=O)c1c(C)[nH]c(C2=NNC(=NC3CC3)SC2)c1C	n	7.08µM	n	n	41.8µM	x
Clc1ccccc1-c1nn2c(-c3ccncc3)nnc2s1	n	15.8µM	n	n	13.2µM	x
Cn1ccnc1C(O)c1cc(C(C)(C)C)c(O)c(C(C)(C)C)c1 (stereo not drawn)	n	44.7µM	n	n	46.9µM	x
Cc1ccccc1CNC(=O)Cc1csc2ccccc12	x	x	n	x	x	x
N#C/C(=C/c1ccc(N2CCOCC2)o1)c1ccc(Cl)cc1	n	0.708µM	n	n	13.2µM	x
CN1CCCC[C@@H]1CCN1c2ccccc2Sc2ccc(S(C)=O)cc21 (stereo partly drawn)	x	20µM!	x	x	41.8µM	18.5µM
CN(C(=O)c1cc(-c2cccs2)nn1-c1ccccc1)C1CCS(=O)(=O)C1 (stereo not drawn)	x	x	n	x	x	x
S=C(Nc1cccc(Cl)c1)Nc1cccc2cnccc12	n	1.4µM	n	n	13µM	u
Cc1ccn2c(=O)cc(COc3ccc(NC(=O)C(C)(C)C)cc3)nc2c1	x	x	n	x	x	x
C=C1C(=O)[C@]23[C@H](O)[C@H]1CC[C@H]2[C@@]12COC3(O)[C@H](O)[C@@H]1C(C)(C)CC[C@@H]2O	x	12.6µM	x	x	26.4µM	u
CCc1cccc(C)c1NC(=S)NCc1cccn1C	n	n	n	n	x	x
CC(C)(C)NC(=O)CSc1nc2[nH]ncc2c(=O)[nH]1	n	n	x	n	x	x
COc1ccc(CCNC(=O)CCc2ccsc2)cc1OC	n	n	x	n	x	x
COc1ccc(OC)c(-c2nnc3n2N=C(c2c(OC)cccc2OC)CS3)c1	x	n	x	x	x	x
CC(C)CNC(=O)c1oc2ccccc2c1COc1ccccc1	n	n	x	n	x	x
COc1cc(SC)ccc1C(=O)Nc1ccc2ncccc2c1	n	n	n	x	x	x
Cc1ccc(-n2c(Cc3cccn3C)nnc2SCC(=O)NCc2ccco2)cc1	x	6.3µM	n	n	u	n
N[C@@H](CO)C(=O)NNCc1ccc(O)c(O)c1O	x	28.2µM	x	x	u	18.5µM
SMILES	uPA surface inh	Sfp inh	ClpP mod	TCR act	Sfp PPTase conf	Sfp gel assay
CC(C)Cn1cc(C(=O)N2CCN(c3cccc(Cl)c3)CC2)c2c3ccccc3n(C)c2c1=O	x	x	n	x	x	x
O=C(NCCCN1CCOCC1)c1sc2cc([N+](=O)[O-])ccc2c1Cl	n	0.89µM	x	n	2.4µM	x
NC(=O)c1c(NC(=O)C2CCCO2)sc2c1CCCC2 (stereo not drawn)	n	1.26µM	n	n	13.2µM	x
C[C@@](Cc1ccc(O)c(O)c1)(NN)C(=O)O	n	20µM!	n	n	u	6.17µM
O=C(O)c1ccc(-n2c(=O)c3ccccc3c3ccccc3c2=O)cc1	n	7.9µM	x	n	74µM	u
CCCCS(=O)(=O)Nc1ccc(C)cn1	n	40µM	u	n	47µM	n
O=C(O)Cc1ccc(NC(=O)Nc2ccc(Br)cc2)cc1	n	39.8µM	x	n	u	x
COCCN(C(=O)COC(=O)/C=C/c1ccc(C(F)(F)F)cc1)c1c(N)n(Cc2ccccc2)c(=O)[nH]c1=O	n	x	n	n	x	x
O=C(N/C=C/c1ccco1)Nc1cccc(Cl)c1	n	n	n	n	x	x
COc1ccc(OC)c(Nc2nc(=O)c3cccnc3s2)c1	n	2.82µM	n	n	18.7µM	x
Cn1c(SCC(=O)NCC2CCCO2)nc2scc(-c3ccccc3)c2c1=O (stereo not drawn)	n	x	n	n	x	x
COc1ccccc1NC(=O)Cn1c(=O)c(CNc2ccccc2)cc2cc(OC)c(OC)cc21	x	x	n	x	x	x
O=C(CSc1nnc(SCC(=O)c2ccco2)s1)c1ccco1	n	14µM	n	n	47µM	u
C=CC1=C(C(=O)O)N2C(=O)[C@@H](NC(=O)C(N=O)c3csc(N)n3)[C@H]2SC1 (stereo partly drawn)	x	31.6µM	x	x	41.8µM	55.6µM
COc1ccc(S(=O)(=O)N2CCN=C2SCc2cccc(C)c2)cc1	n	n	n	n	x	x
Cc1sc2nc(SCc3nc(-c4cccs4)no3)n(-c3ccccc3)c(=O)c2c1C	n	4µM	n	n	5.9µM	n
COc1ccc(-n2c(SCC(N)=O)nnc2-c2ccco2)cc1	n	n	n	n	x	x
Cc1nc2ccn(Cc3cccs3)c(=O)c2cc1C(=O)N1CCN(c2ccccc2)CC1	x	x	n	x	x	x
CCN(CC)C1=CC(=O)OC12CCCCC2	n	35µM	n	n	u	x
CCOC(=O)c1c(-c2ccc(C)o2)csc1NC(=O)CSc1nnnn1-c1ccccc1	n	3.5µM	n	n	9.4µM	x
CCCCN(CCCC)CC(O)c1cc(Cl)cc2c1-c1ccc(Cl)cc1/C2=C/c1ccc(Cl)cc1 (stereo not drawn)	x	44.7µM	x	x	41.8µM	u
O=C(CSc1ncnc2sc3c(c12)CCCCC3)NCc1ccco1	n	14.1µM	n	n	52.7µM	x
Cc1sc(NC(=O)c2ccccc2)c(C(=O)c2ccccc2)c1C	n	13µM	n	n	13µM	x
CCOC(=O)c1c(N2C(=O)CC(Sc3ccccc3C(=O)O)C2=O)sc2c1CCCC2 (stereo not drawn)	n	3.5µM	x	n	42µM	x
CN1C(C(=O)Nc2ccccn2)=C(O)c2sccc2S1(=O)=O	n	50.1µM!	n	n	11.8µM	n
SMILES	uPA surface inh	Sfp inh	ClpP mod	TCR act	Sfp PPTase conf	Sfp gel assay
C=CCN1CCc2nc(N)sc2CC1	n	56.2µM!	n	n	59.1µM	u
Cn1c(=O)n2n(c1=O)[C@H]1[C@H](O)[C@H]3O[C@@H]3/C(=N/OC[C@@H](O)COCc3ccco3)[C@@H]1CC2	x	n	x	x	x	x
CCOC(=O)c1nn(-c2ccc(C)cc2)c(=O)c2c(N)scc12	n	3.5µM	n	n	19µM	x
CC=CC1=C(C(=O)O)N2C(=O)[C@H](NC(=O)[C@H](N)c3ccc(O)cc3)[C@@H]2SC1	x	39.8µM	x	x	37.3µM	18.5µM
N#Cc1ccccc1NC(=O)C(=O)NCC(c1ccc2c(c1)OCO2)N1CCOCC1 (stereo not drawn)	x	x	n	x	x	x
Cc1ccc(Cl)cc1NC(c1ccc(F)cc1)c1nnc(-c2ccccc2)o1 (stereo not drawn)	x	x	n	x	x	x
COC(=O)c1nc(N2CCN(S(=O)(=O)c3ccc(C)cc3)CC2)c2ccccc2n1	x	x	n	x	x	x
COc1ccccc1NC(=O)N(Cc1cc2cc(OC)c(OC)cc2[nH]c1=O)CC1CCCO1 (stereo not drawn)	n	n	n	n	x	x
